Drawing on PubChem BioAssay (NCI), this text covers growth for 26 molecules.

Compounds without any hit were thinned out: in the full panel of roughly 83,000, 20% have a hit.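 Each cell line was grown in a 96-well plate and treated with one concentration of compound for 48 hours. Values below 10 were considered active.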 Unmarked numbers belong to inactive results. Calls of active or inactive are those of the source.

Test in all cases: NCI-60 one-dose screen, 48 h (100 = growth as untreated, 0 = no growth, -100 = all killed)
Conditions in all cases: 10 µM unless noted

In experiment [1] the test system is DU-145 prostate.
Experiment [2] has as its system K-562 leukemia.
The test system of experiment [3] is MALME-3M melanoma.
The subject of experiment [4] is MDA-MB-231 breast.
The subject of experiment [5] is RXF 393 renal.
The test system of experiment [6] is SF-268 CNS.
Experiment [7] concerns SF-295 CNS.
The test system of experiment [8] is SF-539 CNS.
The test system of experiment [9] is UACC-257 melanoma.
In experiment [10] the test system is M14 melanoma.

For the molecule `C=C1C(=O)O[C@H]2[C@H]1CC/C(COC(=O)NCc1c[nH]c3ccc(F)cc13)=C\CC[C@@]1(C)O[C@@H]21`, the growth was -62.9% (active) in [1]; 1.89% (active) in experiment [2]; -68.8% (active) in experiment [3]; -57.5% (active) in experiment [4]; -88.5% (active) in experiment [5]; 36% in experiment [6]. Moreover, the growth in [7] is 61.2%; in experiment [8], -52.6% (active); in experiment [9], 14.3%; in experiment [10] it was -50.8% (active).

Turning to `CCCCC[n+]1ccc(SCC(=O)N(C)c2ccc(Oc3ccccc3)cc2)c2ccccc21`, the growth is 112% in experiment [1]; 25.4% in [2]; 84.8% in [3]; 110% in experiment [4]; 115% in [5]; 116% in [6]. Besides, the growth in experiment [7] is 91.4%; in [8], 107%; in [9], 96.2%; in experiment [10], 102%.

For `COc1cc2oc(-c3cccc(C(=O)Nc4ccc(Cl)cc4)c3)cc(=O)c2c(O)c1OC`, the growth in experiment [1] is 62.9%; in experiment [2], 69.4%; in experiment [3], 68.4%; in [4] it was 55.8%; in [5], 41.3%; in [6] it was 28.6%. The growth is 52% in experiment [7], 55% in [8], 83.2% in experiment [9] and 69.8% in experiment [10].

Take `ClC1=C(Br)C(Br)(Br)C(=C(Br)Br)C1(Br)Br`: the growth in experiment [1] is 104%; in [2] it was 70.1%; in [3], 94.1%; in [4], 79.2%; in [5], 94.3%; in [6] it was 108%. For the same molecule, the growth was 115% in experiment [7], 100% in [8], 87.6% in [9] and 81.6% in [10].

As to `O=S(=O)(NCCNc1nccc(-c2c(-c3cccc(O)c3)nc3occn23)n1)c1ccc(Cl)cc1`, the growth in [1] is 111%; in experiment [2] it was 87.8%; in experiment [3], -4.98% (active); in [4], 86.2%; in experiment [5] it was 107%; in experiment [6] it was 103%. Also, the growth in experiment [7] is 114%; in experiment [8] it was 121%; in experiment [9], 46.9%; in experiment [10], 35.1%.

With `CN(C)CCn1c2ccc(Br)cc2c2nc3ccccc3nc21`, the growth in experiment [1] was 27%; in [2] it was 12.1%; in experiment [3], 51.3%; in experiment [4], 30.3%; in experiment [5], 39.4%; in [6] it was 43.1%. Moreover, the growth in [7] is 26.8%; in experiment [8] it was 27.3%; in [9] it was 46%; in [10] it was 30%.

As to `COc1cc2nc(-c3ccc(Cl)cc3)cc(OCCCN3CCCCC3)c2cc1OC`, the growth was 40.9% in [1]; 14.3% in experiment [2]; 46.1% in [3]; 27.4% in [4]; 39.1% in experiment [5]; 57.5% in experiment [6]. The growth in experiment [7] is -51.3% (active); in experiment [8], 49.5%; in [9], -0.848% (active); in experiment [10], -28.2% (active).

With `COc1ccc2[nH]c(O)c(/C=c3/cc4c(c(-c5ccc(F)cc5)n3)=Nc3ccccc3-4)c2c1`, the growth in [1] is 76.6%; in experiment [2] it was 23.5%; in experiment [3] it was 114%; in experiment [4], 32.2%; in [5], 81.5%; in experiment [6], 79.3%. In addition, the growth in [7] was 86.9%; in experiment [8], 89.5%; in [9], 113%; in experiment [10], 92.3%.

On to `O=C(Nc1ccccc1C(=O)N/N=C(\c1ccccc1)c1ccccn1)c1ccc(F)cc1`, for which the growth in experiment [1] was 23.5%; in [2], 12.8%; in experiment [3], 35.6%; in experiment [4], 36.6%; in [5] it was 37.2%; in experiment [6], 19.2%. Further, the growth in experiment [7] is 20.9%; in experiment [8], 9.35% (active); in experiment [9], 2.87% (active); in experiment [10] it was -23.3% (active).

Turning to `O=C1Nc2cc(-c3cccc(O)c3)ccc2/C1=C/c1ccc[nH]1`, the growth in experiment [1] was 33.8%; in [2], 5.66% (active); in experiment [3], 16.1%; in experiment [4] it was -15.8% (active); in [5] it was -39.8% (active); in experiment [6], 15.4%. Also, the growth in experiment [7] was 19.3%; in [8], -48.7% (active); in experiment [9] it was 46%; in experiment [10] it was 16.9%.

Consider `O=C(N/N=C/c1ccc(Oc2ccccc2)cc1)c1cnn2c1NC(c1ccccc1)C2` (stereo not given), for which the growth was 49.2% in [1]; 46.4% in experiment [2]; 20.5% in [3]; 72.8% in [4]; 71.5% in experiment [5]; 64.5% in [6]. Moreover, the growth in [7] is 18.6%; in experiment [8], 37.5%; in [9], 59.8%; in experiment [10], 46.2%.

`C=C(C)[C@@H]1CC[C@]2(C(=O)N3CCN(C)CC3)CC[C@]3(C)[C@H](CC[C@@H]4[C@@]5(C)C/C(=C/c6ccncc6)C(=O)C(C)(C)[C@@H]5CC[C@]43C)[C@@H]12`: the growth in [1] is 72.7%; in [2], 21%; in experiment [3], 62%; in experiment [4], 74.3%; in [5], 49.4%; in experiment [6], 62.3%. In addition, the growth in experiment [7] was 75.2%; in experiment [8] it was 73.4%; in experiment [9], 56.9%; in experiment [10], 68.5%.

With `O=C1c2ccc3c4c(ccc(c24)C(=O)N1CCCNCc1ccccc1Cl)C(=O)N(CCCNCc1ccccc1Cl)C3=O`, the growth in [1] was -86.5% (active); in experiment [2], -38.2% (active); in experiment [3], -72.9% (active); in experiment [4], 16.7%; in experiment [5], -94.2% (active); in experiment [6], -30.2% (active). For the same molecule, the growth in experiment [7] was -52.2% (active); in [8] it was -67.6% (active); in [9], -90.6% (active); in experiment [10], -56.5% (active).

Take `COc1cccc(/C=N/NC(=O)c2cnn3c2NC(c2ccccc2)C3)c1Oc1ccccc1` (stereo not given): the growth was 89.8% in experiment [1]; 36% in [2]; 75.3% in [3]; 90.7% in experiment [4]; 82.1% in [5]; 88.3% in [6]. Besides, the growth in [7] is 63.3%; in experiment [8], 84%; in [9], 86.3%; in [10], 50.2%.

Consider `N=C(N)c1ccc(OCCCCCCCCCCOc2ccc(C(=N)N)cc2)cc1`, for which the growth in [1] is -96.6% (active); in experiment [2], -67.5% (active); in [3], -81.8% (active); in experiment [4], -91.7% (active); in experiment [5] it was -82.8% (active); in experiment [6], -81.3% (active). Further, the growth in experiment [7] is -82.4% (active); in experiment [8] it was -87% (active); in experiment [9] it was -69.7% (active); in experiment [10], -85.6% (active).

With `COc1cc2c(c(O)c1Br)C(=O)c1c(O)cc(C[C@H](C)O)cc1[C@H]2[C@H]1c2cc(C[C@H](C)O)cc(O)c2C(=O)c2c1cc(OC)c(Br)c2O`, the growth in experiment [1] was 24.5%; in experiment [2] it was 5.05% (active); in experiment [3], -26.8% (active); in experiment [4] it was -58.1% (active); in experiment [5], 21.1%; in [6], 19.4%. Also, the growth in [7] is -21.4% (active); in experiment [8] it was -23.8% (active); in experiment [9], -2.79% (active); in experiment [10] it was 16.5%.

For the molecule `COc1ccc(OC)c(-c2cc(-c3ccc(Cl)cc3)c3c(N)c(C(=O)c4ccc(Cl)cc4)sc3n2)c1`, the growth was 107% in experiment [1]; 118% in [2]; 89.7% in [3]; 90.4% in [4]; 115% in [5]; 100% in experiment [6]. Besides, the growth in experiment [7] was 99.2%; in experiment [8], 101%; in experiment [9], 98.2%; in experiment [10], 102%.

As for `Cc1ccc(S(=O)(=O)Nn2c3c(cc(-c4nc5ccccc5s4)c2=O)CCCCCC3)cc1`, the growth in [1] is 105%; in experiment [2], 98.4%; in experiment [3], 88.3%; in experiment [4], 93.2%; in experiment [5], 101%; in experiment [6], 96%. Moreover, the growth in experiment [7] is 97.2%; in experiment [8], 100%; in experiment [9], 97.3%; in experiment [10], 99%.

In the case of `CCCCOc1ccc(/C(C)=N/Nc2cc(C)nc3ccc(Br)cc23)cc1`, the growth in [1] is 96.3%; in experiment [2], 15.7%; in experiment [3] it was 145%; in [4], 81.3%; in experiment [5], 94.3%; in experiment [6] it was 96.3%. Moreover, the growth in experiment [7] is 76.2%; in experiment [8], 98.7%; in [9], 114%; in experiment [10] it was 104%.

As to `CC1=C(C(=O)/C=C/c2ccc(N(C)C)cc2)C(c2ccccc2)NC(=S)N1` (stereo not given), the growth in experiment [1] was 107%; in experiment [2] it was 92.1%; in [3], 108%; in experiment [4] it was 100%; in experiment [5], 107%; in [6], 97.8%. For the same molecule, the growth in experiment [7] is 110%; in experiment [8], 97.1%; in experiment [9], 99.7%; in experiment [10], 101%.

Take `COc1ccccc1/C(C)=N/NC(=O)CSc1nc2ccccc2c(=O)n1Cc1ccc(S(N)(=O)=O)cc1`: the growth is 108% in [1]; 98.2% in experiment [2]; 103% in experiment [3]; 96.6% in experiment [4]; 95.9% in experiment [5]; 89.2% in experiment [6]. In addition, the growth in experiment [7] is 93.9%; in experiment [8], 94.4%; in experiment [9] it was 95.4%; in [10] it was 108%.

For `O=C(CCN1CCCC1)Nc1ccc2c(NCCCc3ccccc3)c3ccccc3nc2c1`, the growth was -52.6% (active) in experiment [1]; -7.07% (active) in experiment [2]; -90.7% (active) in [3]; -24.3% (active) in [4]; 5.65% (active) in [5]; 21% in experiment [6]. Besides, the growth in [7] is 46.9%; in experiment [8] it was 13.7%; in [9], 14.7%; in experiment [10] it was -61.5% (active).

Turning to `CC1=C(C(=O)/C=C/c2c[nH]c3ccccc23)C(c2ccccc2)NC(=S)N1` (stereo not given), the growth in experiment [1] is 113%; in experiment [2], 90.1%; in experiment [3], 97.7%; in [4], 85.3%; in experiment [5], 105%; in experiment [6], 92.7%. Moreover, the growth in experiment [7] was 97.6%; in experiment [8] it was 98.2%; in [9] it was 102%; in experiment [10], 94.4%.

Regarding `O=C(O)c1ccc(-c2nn(-c3ccc(C(F)(F)F)cc3)cc2CNc2ccc(Oc3ccccc3)cc2)cc1`, the growth in [1] was 95.5%; in experiment [2], 65.3%; in [3] it was 107%; in experiment [4] it was 91.4%; in [5], 88.4%; in [6], 79.5%. Also, the growth in experiment [7] was 72.7%; in experiment [8], 89.6%; in [9], 102%; in experiment [10], 84.6%.

As to `O=C(Cc1ccccc1)NNc1nc(Cl)nc(N2CCN(C(c3ccccc3)c3ccccc3)CC2)n1`, the growth is 110% in experiment [1]; 9.78% (active) in experiment [2]; 99.6% in experiment [3]; 84.4% in [4]; 85.8% in experiment [5]; 100% in [6]. The growth in experiment [7] was 98.6%; in experiment [8], 102%; in [9], 90.6%; in [10], 81.6%.

Turning to `N#C/C(=C\c1ccccn1)c1nc2cc(Cl)ccc2s1`, the growth was 92.8% in experiment [1]; 48.3% in [2]; 87.5% in [3]; 61.3% in [4]; 60.3% in experiment [5]; 68.8% in [6]. Moreover, the growth in experiment [7] was 94.4%; in [8] it was 63.1%; in [9], 91.8%; in [10] it was 89.9%.
